Records with an inconclusive call do not appear. Calls of active or inactive are those of the source. Rule for the calls, unless noted: active = hit-call score of the fitted dose curve at least 0.9, where 1 is the maximum; inactive = score below 0.9.
Key:
[1] = CCTE_Shafer_MEA_acute_burst_duration_mean: CCTE's Neural Acute Assay for Mean Burst Duration, Shafer Lab (AID 2284014);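 note: hits are decreases in mean burst duration relative to DMSO controls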
How it was run: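 Primary rat cortical neurons on 16-electrode MEA wells, treated on DIV 13 or 15 with compound (0.03-40 uM; ≥3 wells each). 40-min baseline and 40-min exposure recordings at 37 C; percent change in mean burst duration per well versus DMSO.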

[2] = CCTE_Shafer_MEA_acute_per_burst_spike_number_mean: CCTE's Neural Acute Assay for Average Number of Spikes Per Burst, Shafer Lab (AID 2284015);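 note: hits are decreases in mean spikes per burst versus baseline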
How it was run: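 Read-out: percent change in mean spikes per burst, each well's post-exposure 40-min recording versus its own 40-min baseline. Rat cortical cultures, DIV 13 or 15, compounds 0.03-40 uM; DMSO is negative control, loss-of-signal fitting.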

[3] = CCTE_Shafer_MEA_acute_interburst_interval_mean: CCTE's Neural Acute Assay for Mean Interburst Interval, Shafer Lab (AID 2284016);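 note: percent change of mean interburst interval versus each well's own pre-dose baseline; curves fitted for decrease in interburst interval relative to DMSO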
How it was run: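 Rat cortical cultures, DIV 13/15; 20 min equilibration, 40 min baseline, compound 0.03-40 uM, 40 min re-recording, 37 C. Spikes detected at 8x rms noise (300-5000 Hz band-pass). Endpoint: % change in interburst interval, fitted in loss direction vs DMSO.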

[4] = CCTE_Shafer_MEA_acute_burst_percentage_mean: CCTE's Neural Acute Assay for Percentage of Spikes in a Burst, Shafer Lab (AID 2284017);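 for AC50: curve fitted for loss of signal so potency reflects decreased burst percentage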
How it was run: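 Rat cortical cultures, DIV 13/15, 37 C. Spikes detected at 8x rms noise (300-5000 Hz band-pass). Burst spikes/total spikes averaged across electrodes per well; % change post- vs pre-treatment (40 min each), loss-of-signal fit vs DMSO.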

[5] = CCTE_Shafer_MEA_acute_burst_percentage_std: CCTE's Neural Acute Assay for Standard Deviation of Burst Percentage, Shafer Lab (AID 2284018);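 note: fitted in the negative direction so actives lower burst percentage SD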
How it was run: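 Primary rat cortical neurons on 16-electrode MEA wells were recorded 40 min at baseline (DIV 13 or 15), then 40 min after compound (0.03-40 uM), at 37 C. Well value is SD across electrodes of spikes-in-bursts/total spikes; endpoint is percent change, DMSO-referenced.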

[6] = CCTE_Shafer_MEA_acute_per_network_burst_spike_number_mean: CCTE's Neural Acute Assay for Average Number of Spikes in a Network Burst, Shafer Lab (AID 2284019);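 for AC50: curve fitted for loss of signal so actives reduce spikes per network burst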
How it was run: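 Primary rat cortical neurons on 16-electrode MEA wells, DIV 13 or 15, 37 C; 40-min baseline then 40-min recording with compound (0.03-40 uM). Spikes per network burst (total spikes/number of bursts) expressed as percent change from baseline, DMSO reference.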

[7] = CCTE_Shafer_MEA_acute_per_network_burst_spike_number_std: CCTE's Neural Acute Assay for Standard Deviation of Number of Spikes in a Network Burst, Shafer Lab (AID 2284020);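 note: fitted for decrease in spike-number SD versus DMSO so actives lower it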
How it was run: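 Primary rat cortical neurons on 48-well MEAs (16 electrodes/well) recorded at DIV 13 or 15: 40-min baseline, then 40 min with compound (0.03-40 uM), 37 C. Value is percent change in SD of spikes per network burst, relative to DMSO.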

[8] = CCTE_Shafer_MEA_acute_per_network_burst_electrodes_number_mean: CCTE's Neural Acute Assay for Mean Number of Electrodes in a Network Burst, Shafer Lab (AID 2284021);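 note: curves fitted for decreases only so hits reduce electrodes per burst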
How it was run: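 Cultures of rat cortex neurons were exposed on DIV 13 or 15 to compounds at 0.03-40 uM in at least three wells each. Activity over 40 min before and 40 min after exposure at 37 C gave the percent change in electrodes per network burst.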

[9] = CCTE_Shafer_MEA_acute_network_burst_percentage: CCTE's Neural Acute Assay for Percentage of Network Bursts, Shafer Lab (AID 2284022);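 note: curves fitted for loss so actives lower network burst percentage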
How it was run: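 Cortical neurons from rat were grown over microelectrode arrays and used on day 13 or 15 in vitro. Wells with at least 10 active electrodes received test chemical at 0.03-40 uM. Activity during 40 min of exposure was compared with the preceding 40-min baseline.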

[10] = CCTE_Shafer_MEA_acute_cross_correlation_area: CCTE's Neural Acute Assay for Area of Cross Correlation, Shafer Lab (AID 2284024);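 note: area under pooled inter-electrode spike cross-correlation near zero lag as percent change from own baseline; curves fitted for loss of cross-correlation area so actives lower synchrony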
How it was run: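 Acute exposure of mature rat cortical networks (day 13 or 15 post-plating) to 0.03-40 uM compound. Spontaneous spiking on MEA, 40 min pre- and post-dose at 37 C.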

[11] = CCTE_Shafer_MEA_acute_cross_correlation_HWHM: CCTE's Neural Acute Assay for Cross Correlation at Half Width at Half Maximum, Shafer Lab (AID 2284026);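 note: spontaneous network firing of rat primary cortical neurons on multiwell microelectrode arrays; percent change per well from pre-dose baseline in spike cross-correlogram half width; hits are a decrease in cross-correlogram half width relative to DMSO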
How it was run: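 Primary cortex (rat), MEA, DIV 13/15; compound 0.03-40 uM; 40 min pre + 40 min post at 37 C; spike threshold 8x rms; wells need ≥10 active electrodes; endpoint = % change in cross-correlogram HWHM vs baseline, DMSO negative control.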

[12] = CCTE_Shafer_MEA_acute_synchrony_index: CCTE's Neural Acute Assay for Synchrony, Shafer Lab (AID 2284027);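 note: network synchrony index of spontaneous spiking in primary rat cortical neurons on MEAs; fitted for loss of signal so actives lower synchrony relative to DMSO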
How it was run: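 Primary rat cortical neurons on 16-electrode MEA wells were recorded 40 min at baseline (DIV 13 or 15) and 40 min after compound (0.03-40 uM) at 37 C. Synchrony index (0-1) expressed as percent change from baseline, versus DMSO.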

[13] = CCTE_Deisenroth_AIME_384WELL_CTox_Active: Cytotoxicity Assessment (CTOX) in CCTE's 384-well Estrogen Receptor Transactivation Assay with AIME metabolic competence (metabolism positive), Deisenroth Lab (AID 2284037; active = hit-call score of the fitted dose curve at least 0.9, where 1 is the maximum;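 note: chemicals first conditioned 2 h by alginate-bound induced rat liver S9 before cells; activity means signal loss indicating cell death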)
How it was run: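 VM7Luc4E2 breast cells received medium pre-incubated 2 h with chemical over alginate microspheres holding induced male Sprague Dawley rat liver S9; viability read 24 h later by protease-substrate fluorescence. Loss of signal, bidirectional fit, 0.002–200 uM.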

[14] = CCTE_Deisenroth_AIME_384WELL_CTox_Inactive: Cytotoxicity Assessment (CTOX) in CCTE's 384-well Estrogen Receptor Transactivation Assay without AIME metabolic competence (metabolism negative), Deisenroth Lab (AID 2284039; active = hit-call score of the fitted dose curve at least 0.9, where 1 is the maximum;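 note: cell viability via live-cell protease substrate cleaved to fluorescent probe; cells exposed 24 h to medium preincubated 2 h with alginate-water beads without S9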)
How it was run: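 Metabolism-negative arm: chemicals (10-point, 0.002 - 200 uM) preincubated 2 h with alginate-water lids, medium moved onto VM7Luc4E2 cells for 24 h. Fluorescent live-cell protease readout; bidirectional curve fit.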

[15] = CCTE_Harrill_HTTr_CellCount_MCF7: CCTE's Cell Proliferation Assessment for the High-Throughput Transcriptomics (HTTr) Platform, Harrill Lab (AID 2284012; active = hit-call score of the fitted dose curve at least 0.9, where 1 is the maximum;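 note: cells exposed to compound for six hours; intended direction is loss of nuclei count meaning fewer cells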)
How it was run: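 MCF-7 cells were exposed for 6 h to an eight-point dilution series; Hoechst-labeled nuclei were counted by high content imaging. Curves were fitted bidirectionally against DMSO as negative control and baseline, with signal loss indicating reduced cell count.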

[16] = molecular target: Estrogen receptor (Homo sapiens) (UniProt P03372); experiment: CCTE_Deisenroth_AIME_384WELL_LUC_Active: CCTE's 384-well Estrogen Receptor Transactivation Assay with AIME metabolic competence (ERTA luciferase; metabolism positive), Deisenroth Lab (AID 2284030; active = hit-call score of the fitted dose curve at least 0.9, where 1 is the maximum)
Sequence of Estrogen receptor (Homo sapiens) (P03372 whole entry, looked up): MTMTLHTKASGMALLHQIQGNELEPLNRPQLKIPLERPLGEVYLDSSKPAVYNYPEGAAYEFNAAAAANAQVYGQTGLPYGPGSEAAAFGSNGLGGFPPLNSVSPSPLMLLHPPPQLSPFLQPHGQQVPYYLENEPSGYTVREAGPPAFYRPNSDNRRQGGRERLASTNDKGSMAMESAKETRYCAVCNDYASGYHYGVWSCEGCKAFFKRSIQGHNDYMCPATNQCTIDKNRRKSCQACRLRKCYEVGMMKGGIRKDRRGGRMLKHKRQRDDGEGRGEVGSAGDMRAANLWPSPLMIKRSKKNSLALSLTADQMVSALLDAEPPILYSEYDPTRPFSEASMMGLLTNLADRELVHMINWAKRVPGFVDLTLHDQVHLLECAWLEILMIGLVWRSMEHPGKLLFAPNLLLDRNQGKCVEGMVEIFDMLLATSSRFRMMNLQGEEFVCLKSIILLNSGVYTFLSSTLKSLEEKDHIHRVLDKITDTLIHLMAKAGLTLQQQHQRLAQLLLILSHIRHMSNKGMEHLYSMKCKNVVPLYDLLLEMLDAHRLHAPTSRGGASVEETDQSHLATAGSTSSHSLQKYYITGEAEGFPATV
How it was run: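 In this metabolism-positive format, a 2-hour exposure to alginate-immobilized rat S9 precedes a 24 hour luciferase transactivation readout in VM7Luc4E2 cells. Dosing spans 10 concentrations from 0.002 to 200 uM.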

[17] = molecular target: Estrogen receptor (Homo sapiens) (UniProt P03372); experiment: CCTE_Deisenroth_AIME_384WELL_LUC_Inactive: CCTE's 384-well Estrogen Receptor Transactivation Assay without AIME metabolic competence (ERTA luciferase; metabolism negative), Deisenroth Lab (AID 2284038; active = hit-call score of the fitted dose curve at least 0.9, where 1 is the maximum;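 note: hits raise estrogen receptor luciferase signal so potencies reflect agonists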)
How it was run: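 Chemicals (10-point series, 0.002 - 200 uM) were incubated 2 hours with alginate-water microsphere lids lacking S9, then the conditioned medium was transferred to VM7Luc4E2 breast cells for 24 hour. Luciferase induction was read by bioluminescence, fitted upward relative to 17beta-estradiol.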

Measured: AC50

OC[C@H]1O[C@H](O[C@]2(CCl)O[C@H](CCl)[C@@H](O)[C@@H]2O)[C@H](O)[C@@H](O)[C@H]1Cl
not listed: [13] | [14] | [15] | [16] | [17]
inactive: all other assays above

CC[Si](OC(C)=O)(OC(C)=O)OC(C)=O
not listed: [13] | [14] | [15] | [16] | [17]
inactive: all other assays above

O=C[C@@H](O)[C@H](O)[C@H](O)CO
inactive: [13] | [14]

CC(=O)[C@H]1CC[C@H]2[C@@H]3CC=C4C[C@@H](O)CC[C@]4(C)[C@H]3CC[C@]12C
active: [4] 2980 nM | [6] 15000 nM | [9] 26.7 nM | [10] 3 nM | [12] 4.09 nM
inactive: [1] | [2] | [3] | [5] | [7] | [8] | [11]

O=C1C(c2[nH]c3ccc(S(=O)(=O)O)cc3c2O)=Nc2ccc(S(=O)(=O)O)cc21
inactive: [15] | [14]

CCCCCCCCC=O
not listed: [13] | [14] | [15] | [16] | [17]
inactive: all other assays above

CCCCCOC(=O)CCC
inactive: [13]

NCCCN1CCOCC1
inactive: [16] | [13] | [17] | [14]

NCCNCCN
not listed: [14] | [15] | [16] | [17]
inactive: all other assays above

CCCCC(CC)COC(=O)/C=C\C(=O)OCC(CC)CCCC (stereo not given)
inactive: [15] | [14]

O=C(O)Cc1cccc2ccccc12
inactive: [15] | [13]

OC1OC[C@@H](O)[C@H](O)[C@H]1O (stereo not given in full)
active: [5] 1210 nM
not listed: [14] | [15] | [16] | [17]
inactive: all other assays above

NC(=O)NC1NC(=O)NC1=O (stereo not given)
inactive: [15] | [14]

CC1(C)C(=O)N(Br)C(=O)N1Cl
inactive: [13] | [14]

CC(=O)OCCC(C)CC(C)(C)C (stereo not given)
not listed: [13] | [14] | [15] | [16] | [17]
inactive: all other assays above

CC(C)(COC(=O)c1ccccc1)COC(=O)c1ccccc1
not listed: [13] | [14] | [15] | [16] | [17]
inactive: all other assays above

Reference: PubChem BioAssay (EPA / NIEHS)
